Screening results deposited in PubChem by National Center for Advancing Translational Sciences (NCATS).
The list is not random: actives were taken first. Their share in the collection is about 12%.
Pf growth 96h – P. falciparum growth inhibition at 96 hour, primary screen for plastid delayed-death inhibitors; P. falciparum luciferase reporter growth, 96 h; Potency, µM (titrated, usually from 28.7 µM), actives largely listed as inhibitors; actives 6.9% (n = 320,000); AID 504834
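Parasite growth measured via integrated firefly luciferase reporter in P. falciparum. Infected erythrocytes at 2% hematocrit, 0.05% parasitemia final were treated 96 hours at 37 C under 5% CO2, and luminescence was read.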
SARS PLpro yeast – inhibitors of SARS-CoV papain-like protease in yeast; actives 0.19% (n = 330,000); AID 485353; S. cerevisiae expressing SARS-CoV PLpro, growth rescue; Potency, µM (highest dose often 32.9 µM), usual class: activators; calls by dose curve; further: nearly all actives have a fitted effect of over 55% in size
HCV inhibitor – blocks hepatitis C virus | Huh7.5.1 HCVcc-Cre infection, luciferase reporter, 44 h | Potency, µM (titrated, usually from 41.8 µM), hits mostly inhibitors | actives 3.4% (n = 340,000) | AID 651820
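A cell-based infection assay in which seeded cells (1,000 per well) receive test compound after 4 h, are inoculated with HCVcc-Cre at approximately 0.5 moi, and are incubated 44 h before luminescence detection.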
Pf growth 48h – P. falciparum growth inhibition at 48 hours (one generation); P. falciparum luciferase growth in erythrocytes, 48 h; Potency, µM (doses to about 28.7 µM), actives largely listed as inhibitors; actives 5.9% (n = 310,000); AID 504832
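First compound was added to culture medium, then infected red cells at 0.1% parasitemia and 2% hematocrit (final). After incubation at 37 C under 5% CO2, luciferase detection reagent was dispensed and light output recorded.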
NS1 inh – inhibitors of influenza NS1 protein function; Potency, µM (highest dose often 46.1 µM); actives 0.4% (n = 270,000); calls by dose curve; further: actives are rising curves; nearly all actives have a fitted effect of over 50% in size
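S. cerevisiae expressing influenza A NS1, grown in glucose, washed, then diluted 1:100 into pH 6.0 -URA galactose medium with 23 nl compound. Growth recovery read as OD600; NS1-free strain serves as control.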
AMA1-RON2 inh – AMA1-RON2 (P. falciparum) interaction inhibition. AlphaScreen AMA1-biotinylated RON2 peptide binding. Potency, µM (highest dose often 58.2 µM), usual class: inhibitors. actives 0.2% (n = 360,000). AID 720542; further: nearly all actives have a fitted effect of over 45% in size
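AMA1 (3D7) with his tag at 25 nM final met compounds first, then biotinylated RON2 peptide at 25 nM; detection used donor plus acceptor beads, 10 µg/mL apiece, read by AlphaScreen after 30 min at room temperature.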
Flu NS1 inh – influenza NS1 function inhibition validation; 1,400 tested, under 10 active; influenza NS1 function cell assay, 15-point titration; shares compounds with NS1 inh; AID 492980; activity change, negative = inhibition, % at 32.9 µM; calls by dose curve
PR8 titer – influenza NS1 inhibitors: inhibition of influenza A/PR/8/34 replication; shares compounds with NS1 inh; MDCK infected influenza A/PR/8/34, virus titer TCID50; active compounds read low; virus titer (log TCID50), log10 TCID50 at 5 µM; actives 30% (n = 95); call rule not given here
Each line names hits and unclear results; the compound was inactive in the other large screens (follow-up assays come after a bar, where shown). Unless noted, the call rests on the fitted dose curve; in most records, active means well fitted curve in the direction sought with a large enough effect; inconclusive means small, poorly fitted or top-dose-only effect, or another doubt; inactive means no such curve, though single readings can be large; an effect the other way counts as inactive or inconclusive.

c1ccc2c(c1)nc(N1CCOCC1)c1nncn12	Pf growth 96h inconclusive, HCV inhibitor inconclusive (no result: Pf growth 48h)
Cc1cccc(-c2csc(N3CCC(C(N)=O)CC3)n2)c1	Pf growth 48h inconclusive (no result: SARS PLpro yeast, HCV inhibitor, NS1 inh, AMA1-RON2 inh)
COC(=O)c1[nH]c2ccc(C)cc2c1NS(=O)(=O)c1ccc(F)c(C)c1	Pf growth 96h inconclusive, HCV inhibitor inconclusive, Pf growth 48h inconclusive, NS1 inh 1.78µM | Flu NS1 inh inactive
Cc1cccc(/N=C/c2c(O)n(-c3cc(Cl)ccc3N3CCOCC3)c(=O)c3ccccc23)n1	none (no result: Pf growth 96h, SARS PLpro yeast, HCV inhibitor, Pf growth 48h, AMA1-RON2 inh)
COc1ccc(NC(=O)CSc2nccn2Cc2ccco2)cc1	none
O=C(O)c1cc(Cl)c2c(c1)[C@@H]1C=CC[C@@H]1[C@H](c1ccc(S(=O)(=O)N3CCOCC3)cc1)N2	HCV inhibitor inconclusive, NS1 inh 14.1µM | Flu NS1 inh inactive
COCCn1c(C)cc(/C=C2/NC(=O)N(c3ccc(Cl)cc3)C2=O)c1C	Pf growth 96h inconclusive, Pf growth 48h inconclusive, NS1 inh inconclusive | Flu NS1 inh inactive
CCOC(=O)c1c(NC(=O)CSc2nnc(C)c(=O)[nH]2)sc(C)c1-c1ccc(C)cc1	none
CN(CC(=O)Nc1cccc2ccccc12)C(=O)c1cccc(S(=O)(=O)N(C)C)c1	Pf growth 96h inconclusive, Pf growth 48h inconclusive, NS1 inh inconclusive | Flu NS1 inh inactive
CCOc1ccc(NC(=O)CCS(=O)(=O)c2ccc3c(c2)CCCN3C(C)=O)cc1	Pf growth 48h inconclusive, NS1 inh 11.2µM | Flu NS1 inh inactive
Cc1ccc(C)c(N2CCN(C(=O)C3CCN(S(=O)(=O)c4cccc5nsnc45)CC3)CC2)c1	HCV inhibitor inconclusive, Pf growth 48h inconclusive, NS1 inh inconclusive | Flu NS1 inh inactive | PR8 titer inactive
O=C(Cc1ccc(F)cc1)Nc1nnc(-c2ccc(F)cc2)o1	Pf growth 96h inconclusive, Pf growth 48h inconclusive
CCO[C@H]1OC(C(=O)N2CCN(Cc3ccccc3)CC2)=C[C@@H](c2coc3ccccc3c2=O)[C@@H]1CCCO	Pf growth 96h inconclusive, Pf growth 48h inconclusive
COC(=O)c1cc(NC(=O)C2(S(=O)(=O)c3ccc(Cl)cc3)CC2)cc(C(=O)OC)c1	Pf growth 48h inconclusive, NS1 inh 11.2µM | Flu NS1 inh inactive
CC(C)(C)OC(=O)N1CCC(CC2CC(c3cccc(Br)c3)=NO2)(C(=O)NCC2CCCCC2)CC1 (stereo unspecified)	Pf growth 96h inconclusive, Pf growth 48h inconclusive, NS1 inh inconclusive | Flu NS1 inh inactive
CCOC(=O)C1=C(c2ccccc2)NC(SCC(=O)Nc2ccccc2C)=C(C#N)C1c1ccco1 (stereo unspecified)	HCV inhibitor inconclusive, Pf growth 48h 8.28µM, NS1 inh 11.2µM | Flu NS1 inh inconclusive
N#CC(C#N)=Cc1cccn1-c1ccc(S(N)(=O)=O)cc1	NS1 inh inconclusive | Flu NS1 inh inactive
O=[N+]([O-])c1cncc([N+](=O)[O-])c1Nc1cccc(O)c1	Pf growth 96h inconclusive, Pf growth 48h inconclusive (no result: SARS PLpro yeast)
COc1cc(C(=O)NC(=S)Nc2ccc(N3CCCC3)cc2)cc(OC)c1OC	Pf growth 96h inconclusive, HCV inhibitor inconclusive, Pf growth 48h 9.28µM, NS1 inh 12.6µM | Flu NS1 inh inactive
CCCCC/C=C\C/C=C\C/C=C\C/C=C\CCCC(=O)NCC(=O)O	NS1 inh 17.8µM (no result: SARS PLpro yeast, HCV inhibitor, AMA1-RON2 inh) | Flu NS1 inh inactive
COc1ccc(CCNC(=O)CSc2nc(N)c(C#N)c(-c3cccs3)c2C#N)cc1OC	Pf growth 48h inconclusive, NS1 inh 4.47µM (no result: HCV inhibitor) | Flu NS1 inh inactive
Cc1ccc(-c2c(C)nn3c(N4CCOCC4)cc(C)nc23)cc1	Pf growth 96h inconclusive
CN(C)c1ccc(NC(=O)CSCc2nc3c(nnn3Cc3ccc(F)cc3)c(=O)[nH]2)cc1	Pf growth 96h 8.28µM, NS1 inh 6.31µM | Flu NS1 inh inactive | PR8 titer inactive
Cc1cccc(C(=O)Oc2ccc(/C=N/NC(=O)c3cc(O)cc(O)c3)cc2)c1	Pf growth 48h inconclusive, AMA1-RON2 inh inconclusive
O=C(Nc1cccc(S(=O)(=O)NC2=NCCCCC2)c1)c1cc(-c2ccc(Cl)cc2)nc2ccccc12	Pf growth 96h inconclusive, HCV inhibitor inconclusive, NS1 inh 11.2µM | Flu NS1 inh inactive
CCN(c1ccccc1)S(=O)(=O)c1ccc(Cl)c(NC(=O)CSc2n[nH]c(N)n2)c1	HCV inhibitor inconclusive
C[C@@H](C(=O)Nc1ccc2ccccc2c1)[C@H]1C[C@]1(C)[C@H](NS(=O)(=O)c1ccccc1)c1ccccc1	Pf growth 96h inconclusive, HCV inhibitor inconclusive, Pf growth 48h 1.04µM, NS1 inh 11.2µM | Flu NS1 inh inactive
C/C(=N\NC(=O)c1[nH]c2c([N+](=O)[O-])cc(C)cc2c1-c1ccccc1)c1cccnc1	HCV inhibitor inconclusive, Pf growth 48h inconclusive, NS1 inh 8.91µM | Flu NS1 inh inactive
COc1cc(NC(=O)c2ccccc2)c(OC)cc1NC(C)=O	NS1 inh inconclusive | Flu NS1 inh inactive
CCC(C)c1c(O)nc(SCC(=O)c2ccccc2)[nH]c1=O (stereo unspecified)	Pf growth 96h inconclusive, NS1 inh 4.47µM (no result: HCV inhibitor) | Flu NS1 inh inactive
COc1ccc(NS(=O)(=O)c2ccc(OCC(=O)N3CCCC3)cc2)cc1	NS1 inh inconclusive (no result: Pf growth 96h) | Flu NS1 inh inactive
NC(=O)c1ccc(NC(=O)CSc2cn(CC(=O)N3CCOCC3)c3ccccc23)cc1	none
O=C(O)CC12C[C@H]3C[C@@H](CC(O)(C3)C1)C2	none (no result: Pf growth 96h, SARS PLpro yeast, HCV inhibitor, Pf growth 48h, AMA1-RON2 inh)
Cc1ccc(N(CC(=O)N2CCCCCC2)S(=O)(=O)c2ccccc2)cc1	none
COc1ccc2oc(/C=C/N(C)C)c(C(=O)c3ccc(Cl)cc3)c2c1	Pf growth 96h inconclusive, HCV inhibitor inconclusive, Pf growth 48h inconclusive, NS1 inh 12.6µM | Flu NS1 inh inactive
O=C(c1ccc2c(c1)OCO2)[C@@H]1[C@@H]2C(=O)N(C3CCCCC3)C(=O)[C@@H]2C2c3ccccc3C=CN21 (stereo partly specified)	Pf growth 96h 4.65µM, Pf growth 48h 6.57µM, NS1 inh 12.6µM | Flu NS1 inh inactive | PR8 titer inactive
COC(=O)c1ccccc1NC(=O)C1CCCCC1C(=O)O (stereo unspecified)	Pf growth 96h inconclusive, NS1 inh 5.01µM | Flu NS1 inh inactive
COc1cc2cc(C(c3nnnn3Cc3ccc(F)cc3)N3CCCCCC3)c(=O)[nH]c2cc1OC (stereo unspecified)	Pf growth 96h inconclusive, Pf growth 48h inconclusive
Cc1ccc(C(=O)CSc2nc(O)cc(=O)[nH]2)cc1C	Pf growth 96h inconclusive, NS1 inh 7.94µM | Flu NS1 inh inconclusive
CCN(c1ccccc1)S(=O)(=O)c1ccc(Cl)nc1	Pf growth 96h inconclusive (no result: NS1 inh)
CC(=O)NS(=O)(=O)c1ccc(NC(=O)c2cc(-c3ccc(C)cc3)nc3ccccc23)cc1	NS1 inh 8.91µM | Flu NS1 inh inactive
COc1ccc(CCNC(=O)COC(=O)CCC(=O)c2ccc(F)cc2)cc1OC	Pf growth 96h inconclusive
O=C(COc1cccc2ccccc12)NNC(=O)c1cnccn1	Pf growth 96h inconclusive, Pf growth 48h inconclusive
CC(C)c1ccc(C(=O)NC(=S)Nc2ccc3[nH]c(=O)[nH]c3c2)cc1	HCV inhibitor inconclusive
O=C(CSc1nnc(-c2ccccc2)n1-c1ccccc1)NCc1ccco1	NS1 inh 17.8µM | Flu NS1 inh inactive
O=S(=O)(c1ccc(Br)cc1F)N1CCC(O)CC1	none (no result: Pf growth 96h, SARS PLpro yeast, Pf growth 48h, NS1 inh)
